Columns and labels:
Experiment in all cases: DAPPL (digital affinity profiling via proximity ligation, sequencing); 10 mM Tris-HCl pH 7.5, 50 mM NaCl, 1 mM DTT, 4% glycerol, room temperature, 30 min; GST-TFs on glutathione beads, 16-mer random dsDNA library, 0.1% formaldehyde crosslink after washing; high values mean tight binding
Details in all cases: protein: recombinant; tags: N-terminal GST; dsDNA, one strand shown
FLI1 = target: T1, FLI1 (Homo sapiens, UniProt Q01543 1-452)
T1 sequence: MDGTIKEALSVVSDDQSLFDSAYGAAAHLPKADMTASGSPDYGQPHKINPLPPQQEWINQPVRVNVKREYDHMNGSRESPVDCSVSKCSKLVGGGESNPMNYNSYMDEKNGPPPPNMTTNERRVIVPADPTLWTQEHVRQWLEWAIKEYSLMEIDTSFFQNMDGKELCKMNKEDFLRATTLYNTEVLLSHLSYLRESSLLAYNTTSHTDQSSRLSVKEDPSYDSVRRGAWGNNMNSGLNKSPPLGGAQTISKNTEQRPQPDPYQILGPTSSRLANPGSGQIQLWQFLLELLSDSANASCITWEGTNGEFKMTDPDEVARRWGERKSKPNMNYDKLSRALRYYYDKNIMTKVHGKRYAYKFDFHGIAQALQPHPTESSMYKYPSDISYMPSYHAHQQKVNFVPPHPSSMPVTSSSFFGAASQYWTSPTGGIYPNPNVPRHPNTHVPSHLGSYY
How it was run: (§1)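 Human transcription factors fused to GST were expressed in yeast, captured on glutathione beads, given DNA barcodes and pooled with a GST-only negative control. Pools were incubated with 200 nmole of a 16-mer random double-stranded DNA library in Tris/NaCl/DTT/glycerol buffer at room temperature for 30 min. They were then washed, crosslinked with 0.1% formaldehyde, proximity-ligated (BsaI/T4 ligase, 1 h, 37 °C), PCR-amplified and sequenced on an Illumina NextSeq500. Binding signal is each 6-mer's read frequency for a factor divided by its frequency for the GST control.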

ELK1 = target: T2, ELK1 (Homo sapiens, UniProt P19419 1-428)
T2 sequence: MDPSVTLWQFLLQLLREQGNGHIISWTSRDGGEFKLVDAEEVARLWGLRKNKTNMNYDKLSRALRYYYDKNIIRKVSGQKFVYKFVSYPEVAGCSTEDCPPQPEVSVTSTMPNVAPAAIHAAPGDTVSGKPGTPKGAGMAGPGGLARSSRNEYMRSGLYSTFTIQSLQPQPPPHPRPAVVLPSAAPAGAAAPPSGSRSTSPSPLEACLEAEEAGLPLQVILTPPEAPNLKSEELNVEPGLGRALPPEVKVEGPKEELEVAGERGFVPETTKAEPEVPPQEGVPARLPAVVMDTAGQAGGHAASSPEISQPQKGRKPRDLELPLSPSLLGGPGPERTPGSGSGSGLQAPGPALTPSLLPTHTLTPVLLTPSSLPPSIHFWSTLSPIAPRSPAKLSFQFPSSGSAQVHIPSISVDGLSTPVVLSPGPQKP
How it was run: as §1

GABPA = target: T3, GABPA (Homo sapiens, UniProt Q06546 1-454)
T3 sequence: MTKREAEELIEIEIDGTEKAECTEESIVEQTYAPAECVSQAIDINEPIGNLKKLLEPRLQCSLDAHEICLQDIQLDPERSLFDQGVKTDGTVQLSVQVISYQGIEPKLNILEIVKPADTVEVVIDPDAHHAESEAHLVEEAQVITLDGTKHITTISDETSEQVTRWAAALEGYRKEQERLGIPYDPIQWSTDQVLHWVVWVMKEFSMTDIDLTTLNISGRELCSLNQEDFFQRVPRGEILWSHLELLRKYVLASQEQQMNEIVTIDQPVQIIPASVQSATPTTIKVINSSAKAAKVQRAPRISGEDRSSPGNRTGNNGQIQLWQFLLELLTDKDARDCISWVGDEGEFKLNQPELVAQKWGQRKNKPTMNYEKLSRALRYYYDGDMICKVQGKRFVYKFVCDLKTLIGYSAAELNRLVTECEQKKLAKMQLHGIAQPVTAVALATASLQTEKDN
How it was run: as §1

ERG = target: T4, ERG (Homo sapiens, UniProt P11308 1-479)
T4 sequence: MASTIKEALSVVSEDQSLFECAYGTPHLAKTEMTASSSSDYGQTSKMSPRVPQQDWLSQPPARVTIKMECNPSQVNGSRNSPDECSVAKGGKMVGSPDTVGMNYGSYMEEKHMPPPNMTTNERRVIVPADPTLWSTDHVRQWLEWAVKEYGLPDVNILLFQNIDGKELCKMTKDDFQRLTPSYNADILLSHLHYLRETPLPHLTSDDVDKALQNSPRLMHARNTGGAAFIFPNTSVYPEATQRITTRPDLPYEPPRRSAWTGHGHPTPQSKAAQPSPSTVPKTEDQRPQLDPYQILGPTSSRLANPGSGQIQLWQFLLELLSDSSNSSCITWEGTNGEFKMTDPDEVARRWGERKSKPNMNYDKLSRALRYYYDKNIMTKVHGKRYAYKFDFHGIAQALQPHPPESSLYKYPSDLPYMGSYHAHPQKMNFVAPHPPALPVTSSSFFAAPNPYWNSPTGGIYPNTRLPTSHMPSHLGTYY
How it was run: as §1

ELF1 = ELF1 (Homo sapiens, UniProt P32519 1-619)
How it was run: as §1

EHF = target: T5, EHF (Homo sapiens, UniProt Q9NZC4 1-300)
T5 sequence: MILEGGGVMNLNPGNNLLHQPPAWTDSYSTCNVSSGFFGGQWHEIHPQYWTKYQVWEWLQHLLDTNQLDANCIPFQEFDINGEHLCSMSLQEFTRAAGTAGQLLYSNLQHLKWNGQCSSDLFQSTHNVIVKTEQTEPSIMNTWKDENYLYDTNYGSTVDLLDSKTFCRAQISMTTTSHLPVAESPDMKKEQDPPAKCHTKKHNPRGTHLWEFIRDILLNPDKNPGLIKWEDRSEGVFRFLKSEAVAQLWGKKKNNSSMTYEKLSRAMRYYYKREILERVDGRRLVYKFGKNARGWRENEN
How it was run: as §1

SPI1 = SPI1 (Homo sapiens, UniProt P17947 1-270)
How it was run: as §1

SPIB = SPIB (Homo sapiens, UniProt Q01892 1-262)
How it was run: as §1

ELK3 = target: T6, ELK3 (Homo sapiens, UniProt P41970 1-407)
T6 sequence: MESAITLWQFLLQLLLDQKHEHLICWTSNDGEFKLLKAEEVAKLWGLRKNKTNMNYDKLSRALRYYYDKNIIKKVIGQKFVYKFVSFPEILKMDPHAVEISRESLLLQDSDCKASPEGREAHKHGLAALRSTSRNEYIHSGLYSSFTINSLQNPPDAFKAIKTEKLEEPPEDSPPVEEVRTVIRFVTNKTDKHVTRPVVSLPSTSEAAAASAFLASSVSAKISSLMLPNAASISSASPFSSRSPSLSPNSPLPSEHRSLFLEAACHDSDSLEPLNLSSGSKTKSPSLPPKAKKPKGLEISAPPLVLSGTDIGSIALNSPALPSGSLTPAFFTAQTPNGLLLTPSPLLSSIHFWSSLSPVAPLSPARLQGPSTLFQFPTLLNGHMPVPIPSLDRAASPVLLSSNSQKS
How it was run: as §1

SPIB, sequence (Q01892 whole entry): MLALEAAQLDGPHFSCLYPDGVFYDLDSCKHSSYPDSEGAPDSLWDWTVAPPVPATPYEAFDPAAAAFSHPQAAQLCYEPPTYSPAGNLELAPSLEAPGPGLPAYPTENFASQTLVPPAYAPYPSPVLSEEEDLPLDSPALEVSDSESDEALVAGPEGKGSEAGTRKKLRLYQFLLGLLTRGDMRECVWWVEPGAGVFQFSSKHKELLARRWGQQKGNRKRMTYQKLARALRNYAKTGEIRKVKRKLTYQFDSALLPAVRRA
ELF1, sequence (P32519 whole entry): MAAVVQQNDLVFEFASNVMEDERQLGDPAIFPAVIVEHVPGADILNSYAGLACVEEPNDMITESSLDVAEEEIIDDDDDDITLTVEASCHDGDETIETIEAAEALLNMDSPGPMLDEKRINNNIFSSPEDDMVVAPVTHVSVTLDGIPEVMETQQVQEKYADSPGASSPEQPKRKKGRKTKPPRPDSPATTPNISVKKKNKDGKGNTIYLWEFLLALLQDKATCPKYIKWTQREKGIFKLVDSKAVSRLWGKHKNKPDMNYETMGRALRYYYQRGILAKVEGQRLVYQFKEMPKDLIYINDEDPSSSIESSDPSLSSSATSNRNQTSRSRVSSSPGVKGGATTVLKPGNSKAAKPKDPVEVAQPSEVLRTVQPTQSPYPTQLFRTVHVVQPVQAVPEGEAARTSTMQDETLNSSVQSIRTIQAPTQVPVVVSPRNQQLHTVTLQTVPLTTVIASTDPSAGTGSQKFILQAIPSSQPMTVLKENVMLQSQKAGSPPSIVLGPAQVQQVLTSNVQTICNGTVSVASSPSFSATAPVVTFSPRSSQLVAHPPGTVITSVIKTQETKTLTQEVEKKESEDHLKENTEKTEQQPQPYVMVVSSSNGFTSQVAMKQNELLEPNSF

Sequence	binding signal (FLI1)	binding signal (ELK1)	binding signal (GABPA)	binding signal (ERG)	binding signal (ELF1)	binding signal (EHF)	binding signal (SPI1)	binding signal (SPIB)	binding signal (ELK3)
GTTTAC	1.21 fold enrichment (6-mer frequency, TF over GST control)	1.13 fold enrichment (6-mer frequency, TF over GST control)	1.19 fold enrichment (6-mer frequency, TF over GST control)	1.12 fold enrichment (6-mer frequency, TF over GST control)	1.08 fold enrichment (6-mer frequency, TF over GST control)	1.14 fold enrichment (6-mer frequency, TF over GST control)	1.13 fold enrichment (6-mer frequency, TF over GST control)	1.09 fold enrichment (6-mer frequency, TF over GST control)	1.03 fold enrichment (6-mer frequency, TF over GST control)
CGGTTT	1.26 fold enrichment (6-mer frequency, TF over GST control)	1.18 fold enrichment (6-mer frequency, TF over GST control)	1.25 fold enrichment (6-mer frequency, TF over GST control)	1.33 fold enrichment (6-mer frequency, TF over GST control)	1.26 fold enrichment (6-mer frequency, TF over GST control)	1.27 fold enrichment (6-mer frequency, TF over GST control)	1.44 fold enrichment (6-mer frequency, TF over GST control)	1.23 fold enrichment (6-mer frequency, TF over GST control)	1.25 fold enrichment (6-mer frequency, TF over GST control)
GCACAA	1.1 fold enrichment (6-mer frequency, TF over GST control)	1.13 fold enrichment (6-mer frequency, TF over GST control)	1.09 fold enrichment (6-mer frequency, TF over GST control)	1.1 fold enrichment (6-mer frequency, TF over GST control)	1.09 fold enrichment (6-mer frequency, TF over GST control)	1.1 fold enrichment (6-mer frequency, TF over GST control)	1.05 fold enrichment (6-mer frequency, TF over GST control)	1.09 fold enrichment (6-mer frequency, TF over GST control)	1.12 fold enrichment (6-mer frequency, TF over GST control)
TGCTCA	1.32 fold enrichment (6-mer frequency, TF over GST control)	1.28 fold enrichment (6-mer frequency, TF over GST control)	1.34 fold enrichment (6-mer frequency, TF over GST control)	1.41 fold enrichment (6-mer frequency, TF over GST control)	1.41 fold enrichment (6-mer frequency, TF over GST control)	1.36 fold enrichment (6-mer frequency, TF over GST control)	1.27 fold enrichment (6-mer frequency, TF over GST control)	1.35 fold enrichment (6-mer frequency, TF over GST control)	1.19 fold enrichment (6-mer frequency, TF over GST control)
ACGGCT	1.02 fold enrichment (6-mer frequency, TF over GST control)	1.16 fold enrichment (6-mer frequency, TF over GST control)	1.13 fold enrichment (6-mer frequency, TF over GST control)	1.12 fold enrichment (6-mer frequency, TF over GST control)	1.08 fold enrichment (6-mer frequency, TF over GST control)	1 fold enrichment (6-mer frequency, TF over GST control)	1.18 fold enrichment (6-mer frequency, TF over GST control)	1.14 fold enrichment (6-mer frequency, TF over GST control)	1.05 fold enrichment (6-mer frequency, TF over GST control)
TGTAAA	1.22 fold enrichment (6-mer frequency, TF over GST control)	1.06 fold enrichment (6-mer frequency, TF over GST control)	1.08 fold enrichment (6-mer frequency, TF over GST control)	1.15 fold enrichment (6-mer frequency, TF over GST control)	1.14 fold enrichment (6-mer frequency, TF over GST control)	1.13 fold enrichment (6-mer frequency, TF over GST control)	1.26 fold enrichment (6-mer frequency, TF over GST control)	1.2 fold enrichment (6-mer frequency, TF over GST control)	1.09 fold enrichment (6-mer frequency, TF over GST control)
GCTATG	1.16 fold enrichment (6-mer frequency, TF over GST control)	1.13 fold enrichment (6-mer frequency, TF over GST control)	1.26 fold enrichment (6-mer frequency, TF over GST control)	1.11 fold enrichment (6-mer frequency, TF over GST control)	1.22 fold enrichment (6-mer frequency, TF over GST control)	1.21 fold enrichment (6-mer frequency, TF over GST control)	1.13 fold enrichment (6-mer frequency, TF over GST control)	1.31 fold enrichment (6-mer frequency, TF over GST control)	1.15 fold enrichment (6-mer frequency, TF over GST control)

From article PMC7862700, “An all-to-all approach to the identification of sequence-specific readers for epigenetic DNA modifications on cytosine”
